Results taken from PubChem BioAssay AID1347077 (National Center for Advancing Translational Sciences (NCATS), 2019).
Out of some 44,000 compounds screened, fewer than 10 were called active. Calls follow the shape of the dose curve; as a rule, active = well fitted activation curve with a large enough effect; inconclusive = small, poorly fitted or top-dose-only effect, or another doubt; inactive = no such curve, though single readings can be large or run the other way. These entries were drawn from the full list.

molecular target: Beta-2 adrenergic receptor (Homo sapiens) (UniProt P07550); assay: qHTS assay of beta-arrestin-biased ligands of beta2-adrenergic receptor: NCGC Sytravon Library Screen; conditions: HTLA Tango cells, beta-arrestin recruitment, luciferase luminescence, 18 h; series mostly up to 46.1 µM
Sequence (P07550 whole entry, looked up): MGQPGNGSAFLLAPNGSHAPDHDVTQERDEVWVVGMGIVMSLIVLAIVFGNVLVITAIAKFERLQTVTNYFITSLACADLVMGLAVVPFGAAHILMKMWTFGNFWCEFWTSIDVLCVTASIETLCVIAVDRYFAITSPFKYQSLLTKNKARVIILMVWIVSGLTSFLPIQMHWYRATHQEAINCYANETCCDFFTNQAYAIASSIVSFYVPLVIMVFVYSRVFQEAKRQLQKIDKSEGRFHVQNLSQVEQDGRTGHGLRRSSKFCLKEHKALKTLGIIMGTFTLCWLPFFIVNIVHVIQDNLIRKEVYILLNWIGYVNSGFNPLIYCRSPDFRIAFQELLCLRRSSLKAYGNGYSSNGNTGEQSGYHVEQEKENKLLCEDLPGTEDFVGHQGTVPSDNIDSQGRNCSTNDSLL
From the text: The concept of biased agonism is an emerging concept of molecular pharmacology which proposes that seven transmembrane receptors (7TMRs) or G protein-coupled receptors (GPCRs), exist in multiple signaling conformations and complexes and that ligands (either agonists or antagonists) can induce signaling biased responses for distinct signal transduction cascades. […] Furthermore, accumulating evidence over the last decade has drawn attention to a novel function of beta-arrestins as signal transducers that scaffold various signaling molecules upon activation of 7TMRs. […] This beta-arrestin-biased signaling presumably leads to distinct physiological outcomes from those by G protein activation. Additionally, the active receptor conformations which prefer on this beta-arrestin signaling are likely different from those activating G protein signaling. […] The goal of this screening project will be to discover and optimize novel beta-arrestin-biased ligands for beta2-AR signaling. A luminescent cell-based assay for beta2-AR-mediated agonism, known as the Tango assay, has been validated in which ligand binding of a recombinant beta2-AR and subsequent recruitment of a recombinant beta-arrestin lead to the release of the transcriptional activator tTA, which upregulates transcription of a tTA-responsive luciferase gene. […] Compounds from the NCGC Sytravon Library collection were screened as a concentration-titration series that ranged from 46 microM to 0.6 nM. NIH Molecular Libraries Probe Production Network [MLPCN] NIH Chemical Genomics Center [NCGC] MLPCN Grant: Fast-track/HHSN271700800025C PI: Bryan Roth and Bob Lefkowitz
Tango cells were dispensed into white, solid, tissue-culture-treated 1536-well plates at 1500 cells/well in DMEM, containing 1% fetal bovine serum (FBS). Then, 23 nL of compounds or DMSO were delivered to each well using a pin tool. Plates were incubated at 37 degrees C, 5% CO2 for 18 hr. Then 2.5 uL luminescent substrate mix (in-house prepared: 150 mM Tris-Cl, pH 7.6, 3 mM MgCl2, 1% Triton X-100, 5 mM DTT, 0.5 mM CoA, 0.15 mM ATP, 0.44 mM D-luciferin, final concentrations) was added to each well. Plates were then incubated for 15 minutes at room temperature, and subsequently measured on a ViewLux plate reader for luminescent signal using a clear filter with a 10 second exposure and 2x binning. The %Activity was determined from the corrected luminescence values. […] Concentration-response curves were fitted to the signals arising from the resulting luminescence. The concentration-effect curves were then classified based on curve quality (r2), response magnitude and degree of measured activity, and compounds were subsequently categorized based on their curve class.

outcome, inactive:
Cc1cc(C)cc(NS(=O)(=O)c2cc3c(cc2C)NC(=O)CO3)c1
Cc1[nH]c2ccccc2c1C(c1ccccc1)c1cccs1 (centres undefined)
CCOC(=O)c1c(C)[nH]c(C)c1S(=O)(=O)N1CCC(C(=O)Nc2ccc(C)c(Cl)c2)CC1
Cc1csc2nc(COc3ccc(NC(=O)COc4ccccc4)cc3)cc(=O)n12
COc1ccc(OC)c(CNC(=O)c2c3c(nc4ccccc24)C(=O)N(C2CCCCC2)C3)c1
Cc1ccc(NC(=O)CN2C(=O)C(c3ccc(F)cc3)=NC23CCCCCC3)c(C)c1
CCOc1ccc(C(=O)Nc2ccc3nc4c(c(Nc5ccccc5OC)c3c2)CCCC4)cc1
CCc1ccc(S(=O)(=O)c2nnn3c2nc(N2CCN(CC)CC2)c2sccc23)cc1
O=C(c1ccccc1F)N1CCC(c2nc3c(nnn3Cc3cccc(F)c3)c(=O)[nH]2)CC1
Cc1cc(=O)c2cc(C(=O)Nc3cccc(C)c3C)ccc2[nH]1
O=C(Nc1nnc(S(=O)(=O)N2CCOCC2)s1)c1cccc(Br)c1
COc1cccc(-c2nnc(SCC(=O)N3CCC(C)CC3)o2)c1
COc1ccc2c(C)c(CCC(=O)NCc3ccc(OC)c(OC)c3)c(=O)oc2c1
O=C(Cn1cc(SCc2cccc(Cl)c2)c2ccccc21)N1CCCCC1
COc1ccc(-c2cn3c(n2)sc2cc(C(=O)Nc4ccccc4F)ccc23)cc1
COc1cc(OC)c(OC)cc1/C=C/c1nc2ccccc2c(=O)n1-c1ccc(Br)c(C)c1
CCOC(=O)c1c(S(=O)(=O)N2CCCC(C(=O)NCc3ccc(F)cc3)C2)c(C)n(CC)c1C (centres undefined)
COc1ccc(CCNC(=O)CCCCn2c(=O)c3ccccc3n(Cc3ccccc3C)c2=O)cc1OC
CCOc1ccc(S(=O)(=O)c2cn(Cc3ccccc3)c3ccc(OCC)cc3c2=O)cc1
COc1ccc(NC(=O)CSc2nccn2C2CCCC2)cc1OC
Cc1ccc(-c2cnc(C3CC3)o2)cc1S(=O)(=O)Nc1cccc(C)c1C
COc1ccc(S(=O)(=O)NCC(c2ccco2)N2CCOCC2)cc1 (centres undefined)
CCOC(=O)c1c(NC(C)=O)c2c3c(sc2n1Cc1c(C)cc(C)cc1C)CCCC3
COc1ccc(-c2[nH]c3c(c2-c2c(-n4cccc4)n(C)c(=O)n(C)c2=O)c(=O)n(C)c(=O)n3C)cc1
CC(C)c1ccc(NC(=O)Cn2nnc(C(=O)NCCc3ccccc3)c2N)cc1
CCn1c(=O)cc(OCC(=O)Nc2cc(Cl)c(OC)cc2OC)c2ccccc21
CCc1ccc(NC(=O)Cn2c(=O)n(CCC(=O)NCc3ccc4c(c3)OCO4)c(=O)c3ccccc32)cc1
Cc1cc(C)cc(NC(=O)CSc2nc3nccnc3c(=O)n2CCc2c[nH]c3ccccc23)c1
Cc1c(NC(=O)Cc2ccccc2)cccc1-c1nc2cccnc2s1
COc1ccc(S(=O)(=O)NCC(c2ccc(N(C)C)cc2)N2CCCC2)cc1 (centres undefined)
COc1ccc(N2CCN(S(=O)(=O)CCNC(=O)C(c3ccccc3)c3ccccc3)CC2)cc1
N#C/C(=C\c1cccc(F)c1)c1nc(-c2cc3c(ccc4ccccc43)oc2=O)cs1
CCn1c2ccccc2c2nnc(N3CCN(c4cc(C)ccc4C)CC3)nc21
CCOc1ccc(OCC)c(NC(=O)c2c(C)nn(-c3ccccc3)c2-n2cccc2)c1
CCOc1ccc(CNC(=O)c2cc(=O)[nH]c3ccc(S(=O)(=O)N4CCCCC4)cc23)cc1
O=C(CC(NCc1cccnc1)C(=O)O)Nc1ccc(O)cc1 (centres undefined)
CCc1nc2onc(C)c2c(=O)n1CC(=O)O
CCCCc1nn2c(=O)cc(COC(=O)c3cccc(NC(=O)COc4ccccc4)c3)nc2s1
COc1ccccc1C(=O)OCc1cc(=O)n2nc(-c3cccs3)sc2n1
CCOc1ccccc1CNC(=O)Nc1cn(CC(C)C)c(=O)c2ccccc12
CC(=O)Nc1cc(C(=O)NCc2ccc(F)cc2Cl)ccc1Sc1ccc(Cl)cc1
O=S(=O)(c1ccc(Cl)cc1)c1nnn2c1nc(NC1CCCC1)c1sccc12
CC(C)(C)c1ccc(C(=O)NCC(c2ccco2)S(=O)(=O)c2ccc(F)cc2)cc1 (centres undefined)
COc1ccc(CCNc2nc(-c3ccc(Cl)cc3)cc(C(F)(F)F)n2)cc1OC
CCOc1ccc(Nc2ncnc3scc(-c4ccc(OC)cc4)c23)cc1
Cc1cccc(NC(=O)CSc2nnc(CNC(=O)c3cccc(C)c3)n2-c2ccccc2)c1
Cc1c(C(=O)NCc2ccccc2Br)oc2ccc3c(c12)C(=O)CC(C)(C)O3
O=c1c(NCc2cccs2)nccn1-c1ccccc1
COc1ccccc1Nc1c2c(nc3ccc(NC(=O)/C=C/c4cc(OC)c(OC)c(OC)c4)cc13)CCCC2
CC(=O)N1CCc2cc(Br)cc(S(=O)(=O)CCC(=O)NCCc3ccc(Cl)cc3)c21
Cc1ccccc1CNC(=O)C1CCCN(S(=O)(=O)N(C)c2ccc(F)cc2)C1 (centres undefined)
CCOc1cccc(CNC(=O)c2ccc(N3CCCC3)c(NC(=O)Nc3ccccc3CC)c2)c1
Cc1ccc(CN2CCC(CNC(=O)c3cnn(-c4ccccc4Cl)c3C3CCN(C(=O)OC(C)(C)C)CC3)CC2)cc1
COc1cc(OC)c(NC(=O)Cc2ccc(-n3c(C)nc4cccnc43)cc2)cc1Cl
COc1ccc2c(c1)c(N1CCCC1=O)c(C(=O)Nc1ccc(OC)c(Cl)c1)n2C
O=C(CC1N=C2c3ccccc3N=C(SCc3ccc(F)cc3)N2C1=O)NCc1cccs1 (centres undefined)
CCOc1ccc(C(=O)c2cn(Cc3ccc(F)cc3)c3ccc(F)cc3c2=O)cc1
COc1ccccc1CNC(=O)CCn1c(=O)c2ccccc2n(CC(=O)Nc2ccc(Br)cc2F)c1=O
CCOc1ccc(N(CC)S(=O)(=O)N2CCCC(C(=O)NCc3ccc(Cl)cc3)C2)cc1 (centres undefined)
COC(=O)c1cc(S(=O)(=O)N2CCN(c3cc(Cl)ccc3C)CC2)c[nH]1
Cc1ccc(Cl)cc1NC(=O)CSc1nc2ccccc2nc1Cc1ccccc1
COC(=O)c1ccc2c(c1)N(CC(=O)Nc1ccc(C)c(C)c1)C(=O)c1ccccc1S2
CCc1ccccc1NC(=O)CSc1nnc(-c2ccccc2)c(-c2ccccc2)n1
COc1ccc(-c2c(C)c3ccc(O)c(CN4CCN(C)CC4)c3oc2=O)cc1OC
CCOC(=O)c1ccc2c(c1)N(Cc1cccc(OC)c1)C(=O)c1ccccc1S2(=O)=O
CCN(Cc1ccccc1)Cc1c(O)ccc2c(=O)c(-c3ccc(Cl)cc3Cl)coc12
COC(=O)c1ccc(Cn2c(SCC(=O)N(C)c3ccccc3)nc3ccccc32)cc1
Cc1ccc(CNC(=O)CCNS(=O)(=O)c2ccc3c(c2)oc(=O)n3C)cc1
CSc1ccc(CCNC(=O)c2cc(C)nc3c2c(C)nn3-c2cccc(F)c2)cc1
COc1cc(NC(=O)c2cc3ccc4cccnc4c3[nH]2)cc(OC)c1OC
CCCCCn1c(=O)[nH]c2cc(C(=O)Nc3ccc(F)cc3)ccc2c1=O
Cc1ccc(NC(=O)Nc2sc3nc4n(c(=O)c3c2C)CCC(C)CC4)c(Cl)c1 (centres undefined)
Cc1ccc(-n2ncc(C(=O)N(C)Cc3ccccc3)c2-n2cccc2)cc1
COc1ccccc1NC(=O)C1=C(C)Nc2ncnn2C1c1sccc1C (centres undefined)
Cc1ccc(CNC(=O)CCC(=O)N2CC(C)Sc3ccccc32)cc1 (centres undefined)
COc1ccccc1N1CCN(CCCNC(=O)c2cnn(-c3ccccc3Cl)c2C2CCN(C(=O)OC(C)(C)C)CC2)CC1
Cc1ccc(Cl)cc1NC(=O)C(C)n1nnc2sc(-c3ccccc3)cc2c1=O (centres undefined)
Cc1ccc(Cl)cc1NC(=O)Cc1ccc(-n2c(C)nc3cccnc32)cc1
Cc1cc2c(cc3c(SCc4nc(-c5ccccc5)oc4C)nnc(C)n32)o1
Cc1ccc(-c2nn3c(=O)cc(CN4CCN(C(=O)Nc5cccc(C(F)(F)F)c5)CC4)nc3s2)cc1
Cc1ccccc1NC(=O)Cn1c(=O)n(CCc2ccccc2)c(=O)c2ccccc21
CCCn1c2ccccc2c2cnn(CC(=O)N(CC)c3cc(C)ccc3C)c(=O)c21
O=C(COc1ccc(Cl)cc1)Nc1ccccc1OCc1cc(=O)n2ccccc2n1
CCc1ccccc1NC(=O)CCOc1ccccc1
CCC(C(=O)Nc1cc(OC)ccc1OC)n1c(=O)c(C(F)(F)F)nc2ccccc21 (centres undefined)
Cc1ccc(CN2COc3cc(C)c4c(oc(=O)c5ccccc54)c3C2)cc1
COc1ccc(OC)c(-c2csc(-c3c(N)c(C(=O)c4ccccc4)n4ccccc34)n2)c1
COc1ccc(CNC(=O)c2ccc3c(c2)nc2n3CCOC2)c(OC)c1
CCOC(=O)c1scc(-c2ccc(C)cc2)c1S(=O)(=O)Nc1cc(C)ccc1C
CCN(CCCNC(=O)c1ccc(Sc2ccc(C)cc2)c(NC(C)=O)c1)c1cccc(C)c1
CCOc1cccc(NC(=O)c2ccc(F)c(S(=O)(=O)N(CC)c3cccc(C)c3)c2)c1
COc1ccc(C(=O)c2oc3ccccc3c2NC(=O)COc2cccc(C)c2)cc1
Cc1ccccc1OCc1ccc(-c2nc(C#N)c(N3CCCCC3)o2)o1
CCCCc1nn2c(=O)cc(COC(=O)c3ccc(NC(=O)c4ccccc4C)cc3)nc2s1
